The text below walks through data of publication PMC6212790, “How bacterial xenogeneic silencer rok distinguishes foreign from self DNA in its resident genome”.

The full ranking holds about 33,000 sequences; the median of “e-score” is about -0.038, and the highest 2% start at about 0.33. This excerpt belongs to a sample that is enriched for the highest values.

The experiment addresses T1, GST-Rok-C97-191 (Bacillus subtilis subsp. subtilis str. …, UniProt O34857 97-191).
T1 sequence: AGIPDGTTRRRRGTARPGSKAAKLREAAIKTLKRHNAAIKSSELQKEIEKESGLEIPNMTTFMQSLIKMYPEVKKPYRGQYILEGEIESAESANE
As to the kind of experiment: protein binding microarray; Rok is a gene silencer of Bacillus subtilis; high values mean tight binding. To be noted: protein: recombinant; tags: GST (pTH5325, pDEST15-Magic modified); dsDNA, one strand shown. The procedure, abridged: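 Each has a 25-mer constant primer and a 35-mer variable part from a de Bruijn sequence of order 10, covering every non-palindromic 8-mer at least 32 times (palindromic 16). Preference for each 8-mer is given as a rank-based, unitless enrichment score (E-score). Its range runs from 0.5 (most favored) to −0.5 (most disfavored).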
On to CCACTATA, for which the binding signal worked out at 0.219 E-score.
With AATGTACG, the binding signal came out at 0.155 E-score.
To GTCTATAA belongs 0.0588 E-score; to AGTAGTTA, 0.424 E-score; to AGCTGAAC, -0.0772 E-score.
To ATAGTTAC belongs 0.254 E-score; to CAGTTTCA, -0.125 E-score; to ACAAACTC, 0.00994 E-score.
To AACTAGCA belongs 0.346 E-score.
On to AAGCGGGG, for which the binding signal was -0.141 E-score.
To CTAAGTTA belongs 0.291 E-score; to AACACCCA, -0.114 E-score; to AAGACCGG, -0.0043 E-score.
For the sequence AGCGGTAG, the binding signal worked out at 0.33 E-score.
To AATAGTTC belongs 0.343 E-score; to TACTGTAA, 0.323 E-score; to CATAGTTA, 0.275 E-score.
Take ATGCCCTA: the binding signal is -0.00598 E-score.
With AAACTGGG, the binding signal stood at -0.197 E-score.
To CTATAAAC belongs 0.291 E-score; to AATGTAAT, 0.398 E-score.
To AGCTATCA belongs 0.335 E-score; to AACAAGTA, 0.371 E-score.
To TTTAGAAA belongs 0.175 E-score; to ACTCTACA, 0.108 E-score; to CAGTGGTA, 0.232 E-score.
Regarding ATAGAATG, the binding signal was 0.165 E-score.
To GTATACTA belongs 0.338 E-score; to ATAGATTA, 0.331 E-score; to GTGATATA, 0.245 E-score.
Regarding CTCGACGA, the binding signal was -0.162 E-score.
To ATGGTAAA belongs 0.23 E-score; to TACTTATA, 0.331 E-score; to CGTAAGTA, 0.16 E-score.
To AGCCATTG belongs -0.0954 E-score; to GCAATTTA, 0.257 E-score.
For GAATTACA, the binding signal was determined as 0.275 E-score.
With AACTCTCT, the binding signal was 0.0603 E-score.
To ACACTACC belongs -0.0628 E-score; to GCATGCTA, 0.0693 E-score; to AGTAGTTC, 0.398 E-score.
To AAAAGATA belongs 0.137 E-score; to TCGGGCCA, -0.12 E-score.
To GAATTACC belongs 0.18 E-score; to ACCACAGA, 0.0469 E-score.
Take CATATTTA: the binding signal stood at 0.282 E-score.
As to CTAAACGA, the binding signal was -0.0375 E-score.
To ACTCAAGA belongs -0.0762 E-score; to GAGCTTGA, -0.0815 E-score; to CTCTATTA, 0.246 E-score.
To ATTATCTC belongs 0.0108 E-score.
To ATATAGAA belongs 0.347 E-score; to ACAACTTG, 0.173 E-score; to CTACTTAA, 0.387 E-score.
For the sequence GATATACC, the binding signal came to 0.153 E-score.
Regarding CGATCTAA, the binding signal was -0.0333 E-score.
To GCAGATAC belongs -0.00726 E-score; to AATTGTAC, 0.211 E-score.
To GCACAAAC belongs -0.0175 E-score; to AAAGGTCA, -0.146 E-score; to CCTATAAG, 0.0895 E-score.
As for TGCCTGAA, the binding signal was -0.0885 E-score.
To AACCGCGA belongs -0.00712 E-score; to ACTTTCGC, 0.0461 E-score; to AAGTAGCA, 0.259 E-score.
To CTACCTAA belongs 0.174 E-score; to TGTAGAAA, 0.35 E-score; to TAGTGGGA, 0.119 E-score.
To ACGTACTC belongs 0.0226 E-score.
With AATCGACC, the binding signal stood at -0.0453 E-score.
To TACTGAGA belongs 0.0745 E-score; to AACAATGA, 0.0026 E-score.
To AGAGCTAA belongs 0.148 E-score.
On to CAGTAGAA, for which the binding signal amounted to 0.426 E-score.
To GTATTTAA belongs 0.273 E-score; to AGTCAAGG, -0.145 E-score.
ATAATTAG: the binding signal is 0.354 E-score.
To AGAATTTC belongs 0.255 E-score.
To CTAGAAAG belongs 0.113 E-score; to AACCTGCG, -0.0596 E-score.
To CCGACAAC belongs -0.076 E-score; to GAACGACC, -0.143 E-score; to AACACATG, 0.0194 E-score.
Regarding GCGAGTTA, the binding signal is 0.0475 E-score.
On to GTCGTAAC, for which the binding signal amounted to 0.0491 E-score.
As to GAATAGCC, the binding signal was -0.126 E-score.
To AGAAAATG belongs 0.187 E-score; to TAGATAAA, 0.292 E-score; to ATATACTA, 0.436 E-score.
To TATATCGA belongs 0.314 E-score.
To ACGTTTTC belongs 0.12 E-score; to ACAGTAGA, 0.364 E-score; to AAGCCTCA, -0.158 E-score.
Turning to ATAGATAC, the binding signal came out at 0.357 E-score.
To ACTATATA belongs 0.437 E-score.
To TTACTAAA belongs 0.335 E-score.
To GATTATAC belongs 0.238 E-score; to GTCGCCTA, -0.125 E-score; to CAACCATC, -0.0304 E-score.
As to ATATACAC, the binding signal was 0.289 E-score.
To AGCCAATG belongs -0.162 E-score; to AAATGTAG, 0.286 E-score; to ATATACAA, 0.365 E-score.
Consider CGACTTGA, for which the binding signal came out at 0.0696 E-score.
As for AAACTATT, the binding signal came out at 0.448 E-score.
To GTTAGCGA belongs 0.0595 E-score.
To CAAGGTAA belongs 0.166 E-score.
In the case of AGGTCCTC, the binding signal was found to be -0.0779 E-score.
To GCTACTCA belongs 0.0267 E-score; to AATACTGT, 0.083 E-score.
To GATCTAAC belongs 0.0254 E-score.
To ATTTGCTG belongs -0.0116 E-score.
On to CGTCCTTA, for which the binding signal is 0.175 E-score.
To AACCTCAA belongs -0.0809 E-score; to AGAGGTAA, 0.149 E-score.
To ATTTAATG belongs 0.105 E-score.
To GGTAAATA belongs 0.318 E-score; to GGGAAGGA, -0.18 E-score.
With GCAATTAC, the binding signal was 0.13 E-score.
To AGGAGACG belongs -0.19 E-score; to GCCGAATA, 0.0948 E-score; to AGTAGGTC, 0.159 E-score.
To GCTTACAC belongs -0.028 E-score; to AATCGTCG, -0.0319 E-score; to AATGTCGC, 0.0115 E-score.
To GAACTACC belongs 0.367 E-score.
In the case of ATTACGCC, the binding signal amounted to -0.0244 E-score.
To CATAGCTA belongs 0.304 E-score; to AGTTTGTC, 0.0866 E-score; to ATCAACCA, -0.0125 E-score.
To ACCAGGAC belongs -0.0513 E-score; to CAATTCTA, 0.287 E-score; to CAATATAC, 0.243 E-score.
To ATTGTATA belongs 0.317 E-score.
With GGTTCAAC, the binding signal was -0.0853 E-score.
To TAATAGTA belongs 0.423 E-score.
To ACTCAGGC belongs -0.123 E-score; to AGTAATAT, 0.386 E-score; to ACTTTGGA, -0.0486 E-score.
To AATATACG belongs 0.225 E-score; to GAACATAA, 0.144 E-score.
For the sequence CCTACTTC, the binding signal amounted to 0.0914 E-score.
To AAGTAGTC belongs 0.226 E-score.
In the case of AGCGGCAC, the binding signal is -0.177 E-score.
Consider AATACTCG, for which the binding signal was determined as 0.0344 E-score.
As to GACAAGTA, the binding signal was determined as 0.226 E-score.
To CAGATAGA belongs 0.16 E-score.
AACCAGTA: the binding signal is 0.278 E-score.
To CGGTAAAC belongs 0.0274 E-score.
As for AAATAGCT, the binding signal came to 0.336 E-score.
To CTATCGTA belongs 0.357 E-score; to CTTTAACA, 0.072 E-score.
To CTCCCATC belongs -0.161 E-score; to AAATGCTT, -0.000293 E-score.
With CATAATAC, the binding signal was 0.191 E-score.
To CAGTTATA belongs 0.187 E-score; to ATTACTAC, 0.407 E-score.
As to ATATATAC, the binding signal is 0.367 E-score.
In the case of ATCAAAAT, the binding signal came to 0.231 E-score.
To AACTAAAC belongs 0.00571 E-score; to ATAATACG, 0.344 E-score.
For AGATATCA, the binding signal came out at 0.0773 E-score.
To CGGCAAAC belongs 0.168 E-score.
Turning to GAGTTATA, the binding signal turned out to be 0.213 E-score.
To ACATGACC belongs 0.104 E-score; to GGTAACTA, 0.336 E-score; to TAGTTTAA, 0.345 E-score.
To TGAGAAAA belongs 0.154 E-score.
To CTATAGTC belongs 0.122 E-score; to CGAATCTA, 0.256 E-score; to AGGTCCCG, -0.133 E-score.
On to TGGTAAAA, for which the binding signal worked out at 0.337 E-score.
